From PubChem BioAssay (NCI) come the findings set out here.

Each structure is given as a SMILES string. This is part of a sample that, as a whole, favours compounds with a hit. Of some 83,000 tested, about 20% had one in any assay.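 How to read the values: 0–100, growth inhibition (40 = 60% inhibited); 0, no net growth; -100 to 0, cell death (-40 = 40% of starting cells died; -100 = all dead).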 Values without a mark were called inactive. The source made the active and inactive calls. Rule for the calls: active = growth percent below 10; inactive = the rest.

Some test systems named below: HCT-15 colon; HT29 colon; SNB-75 CNS; SNB-19 CNS; U251 CNS; PC-3 prostate; SK-MEL-5 melanoma; UACC-62 melanoma; SK-MEL-28 melanoma; SK-MEL-2 melanoma; SN12C renal; UO-31 renal; TK-10 renal; ACHN renal; CAKI-1 renal; A498 renal; CCRF-CEM leukemia; MOLT-4 leukemia; LOX IMVI melanoma; EKVX NSCLC.
What all share (experiment): NCI-60 one-dose screen, 48 h (100 = growth as untreated, 0 = no growth, -100 = all killed)
Conditions in all cases: 10 µM unless noted

In the case of `COc1cc2c(cc1-c1c(C)noc1C)ncc1nc(CN3CCOCC3)n([C@H](C)COC(F)F)c12`, the growth in the assay on HCT-15 colon is 23%; with HT29 colon, 12.1%; in the assay with SNB-75 CNS, 3.11% (active); with SNB-19 CNS, 45.1%; with U251 CNS, 61.3%; with PC-3 prostate, 32.3%. For the same molecule, the growth with SK-MEL-5 melanoma is 19.8%; in the assay with UACC-62 melanoma, 17.4%; in the assay with SK-MEL-28 melanoma it was 59.3%; with SK-MEL-2 melanoma, 36.7%; in the assay on SN12C renal, 56.7%; in the assay on UO-31 renal it was 14.1%. Moreover, the growth was 2.77% (active) with TK-10 renal; 36.1% with ACHN renal; 35.1% in the assay with CAKI-1 renal; -7% (active) in the assay with A498 renal; 44% in the assay on CCRF-CEM leukemia; 59.5% with MOLT-4 leukemia.
For `O=C(C[C@]1(O)C(=O)Nc2ccc(Br)cc21)c1ccco1`, the growth in the assay with HCT-15 colon was 105%; with HT29 colon, 101%; in the assay with SNB-75 CNS it was 96.1%; in the assay with SNB-19 CNS, 95.6%; in the assay on U251 CNS, 100%; in the assay with PC-3 prostate, 92.6%. The growth is 93.3% in the assay on SK-MEL-5 melanoma; 90.7% in the assay on UACC-62 melanoma; 89.9% in the assay on LOX IMVI melanoma; 94.5% in the assay with SK-MEL-2 melanoma; 90% with SN12C renal; 75.4% in the assay on UO-31 renal. The growth is 125% with TK-10 renal; 109% in the assay with ACHN renal; 93.4% with CAKI-1 renal; 103% in the assay on A498 renal; 104% with CCRF-CEM leukemia; 102% in the assay on MOLT-4 leukemia.
`O=C(/C=C/c1ccccc1Cl)c1cccc(OCCCCOc2cccc(C(=O)/C=C/c3ccccc3Cl)c2)c1`: the growth was 103% in the assay on HCT-15 colon; 96.9% with HT29 colon; 86% in the assay on SNB-75 CNS; 100% in the assay with SNB-19 CNS; 90.3% with U251 CNS; 91.1% in the assay on PC-3 prostate. Besides, the growth with SK-MEL-5 melanoma was 99.5%; with UACC-62 melanoma, 85.5%; in the assay with SK-MEL-28 melanoma, 99.7%; in the assay with SK-MEL-2 melanoma, 110%; with EKVX NSCLC, 107%; in the assay on SN12C renal, 95.8%. In addition, the growth is 83.9% in the assay with UO-31 renal; 118% in the assay on TK-10 renal; 98.4% in the assay on ACHN renal; 93.4% in the assay on CAKI-1 renal; 109% with A498 renal; 91.8% in the assay with CCRF-CEM leukemia. In addition, the growth in the assay on MOLT-4 leukemia is 93.9%.
As to `N#Cc1nn(-c2cc(=O)[nH]c3ccc(Br)cc23)c(N)c1C#N`, the growth was 99.3% in the assay on HCT-15 colon; 94.8% in the assay with HT29 colon; 87.3% in the assay with SNB-75 CNS; 105% in the assay with SNB-19 CNS; 106% with U251 CNS; -86.9% (active) with PC-3 prostate. Further, the growth was 101% in the assay on SK-MEL-5 melanoma; 86.6% with UACC-62 melanoma; 101% in the assay with SK-MEL-28 melanoma; 103% with SK-MEL-2 melanoma; 87.5% in the assay with EKVX NSCLC; 87.3% with SN12C renal. Moreover, the growth was 65.7% in the assay on UO-31 renal; 110% in the assay on TK-10 renal; 91% with ACHN renal; 90.5% in the assay on CAKI-1 renal; 105% with A498 renal; -32% (active) with CCRF-CEM leukemia. The growth with MOLT-4 leukemia was -16.1% (active).
For the molecule `CC(=O)c1sc(-c2ccc(F)cc2)cc1O`, the growth with HCT-15 colon is 97.7%; in the assay on HT29 colon, 105%; in the assay on SNB-75 CNS it was 89%; in the assay with SNB-19 CNS it was 103%; in the assay with U251 CNS it was 100%; with PC-3 prostate, 93.9%. Further, the growth was 100% in the assay with SK-MEL-5 melanoma; 100% with UACC-62 melanoma; 110% in the assay on SK-MEL-28 melanoma; 107% with SK-MEL-2 melanoma; 99.7% in the assay with EKVX NSCLC; 109% in the assay on SN12C renal. Besides, the growth in the assay with UO-31 renal is 88.5%; with TK-10 renal it was 95.1%; in the assay on ACHN renal, 106%; in the assay on CAKI-1 renal it was 93.3%; with A498 renal it was 102%; in the assay on CCRF-CEM leukemia, 97.6%. In the assay on MOLT-4 leukemia, the growth was 93.4%.
With `COc1cc(/C=C/C(=O)N2CCN(C(=O)c3cc(OC)c(OC)c(OC)c3)CC2)ccc1OCCCOc1cc2c(cc1OC)C(=O)N1CCC[C@H]1C=N2`, the growth is 43.4% in the assay on HCT-15 colon; 13.5% with HT29 colon; -48.1% (active) in the assay with SNB-75 CNS; 13.8% with SNB-19 CNS; 7.58% (active) with U251 CNS; -43% (active) in the assay on PC-3 prostate. Moreover, the growth was 2.69% (active) with SK-MEL-5 melanoma; -90.1% (active) with UACC-62 melanoma; -47.3% (active) in the assay with SK-MEL-28 melanoma; -42.4% (active) with SK-MEL-2 melanoma; 8% (active) with EKVX NSCLC; 13.9% in the assay on SN12C renal. In addition, the growth with UO-31 renal was -12.8% (active); with TK-10 renal it was 6.61% (active); in the assay with ACHN renal, 0.236% (active); with CAKI-1 renal, 3.12% (active); with A498 renal it was -55.8% (active); in the assay with CCRF-CEM leukemia, -1.17% (active). Moreover, in the assay with MOLT-4 leukemia, the growth is 7.57% (active).
For the molecule `Clc1ccc(-c2cc(-c3ccccc3)nc(N3CCN(CCCNc4ccnc5cc(Cl)ccc45)CC3)n2)cc1`, the growth is -25.5% (active) with HCT-15 colon; -1.6% (active) in the assay with HT29 colon; -23.9% (active) in the assay on SNB-75 CNS; 49% in the assay on SNB-19 CNS; -52.9% (active) in the assay on U251 CNS; 43.1% with PC-3 prostate. Moreover, the growth in the assay with SK-MEL-5 melanoma was 33.2%; in the assay with UACC-62 melanoma it was 51%; in the assay with SK-MEL-28 melanoma it was -37.5% (active); in the assay on SK-MEL-2 melanoma it was 12.4%; in the assay on SN12C renal, -90.2% (active); with UO-31 renal, -52% (active). Also, the growth was 40.5% with TK-10 renal; 3.37% (active) with ACHN renal; -31.5% (active) in the assay with CAKI-1 renal; 69.5% in the assay with A498 renal; 2.6% (active) in the assay on CCRF-CEM leukemia; 2.31% (active) in the assay with MOLT-4 leukemia.
`CN(C)c1ccc(/C=C2\C=C(c3nc4ccccc4s3)OC2=O)cc1`: the growth with HCT-15 colon was 102%; in the assay with HT29 colon, 98.2%; in the assay on SNB-75 CNS, 87.2%; with SNB-19 CNS it was 95.3%; in the assay with U251 CNS it was 98.4%; in the assay on PC-3 prostate, 78.5%. The growth with SK-MEL-5 melanoma is 96.4%; in the assay with UACC-62 melanoma, 75.4%; in the assay on SK-MEL-28 melanoma, 106%; with SK-MEL-2 melanoma it was 107%; in the assay with EKVX NSCLC, 94%; in the assay on SN12C renal it was 97.1%. For the same molecule, the growth in the assay on UO-31 renal was 73.4%; in the assay with TK-10 renal it was 118%; in the assay with ACHN renal, 92.2%; with CAKI-1 renal it was 76%; in the assay on A498 renal, 112%; with CCRF-CEM leukemia it was 99%. In the assay with MOLT-4 leukemia, the growth was 94.8%.
